Results published in PubChem BioAssay (NCATS).
Records with an inconclusive call do not appear. A call without a number means that no potency is given here. Activity calls are given as the source filed them. Unless noted, calls follow the shape of the dose curve; as a rule, active = well fitted curve in the direction sought with a large enough effect; inconclusive = small, poorly fitted or top-dose-only effect, or another doubt; inactive = no such curve, though single readings can be large; an effect the other way counts as inactive or inconclusive.

Columns and labels:
[1] = qHTS Assay for Identification of Small Molecule Antagonists for Thrombopoietin (TPO) Signaling Pathway (AID 918); settings: TPO-dependent cell signaling reporter, antagonist mode; also: potency is read from the fitted curve at half-maximal effect; nearly all actives have a fitted effect of over 60% in size
Summary of the method: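 Antagonist mode at EC50 TPO (26 pM) in IL-3-free medium; murine Ba/F3 cells with human TPO receptor and GPIIb-promoter luciferase, 24 hrs at 37 C before luminescent detection.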

[2] = target: Glutathione peroxidase 1 (Homo sapiens) (UniProt P07203); assay: Primary qHTS Assay for Inhibitors of Recombinant Selenoprotein Glutathione Peroxidase 1 (GPX1) (AID 1845191); settings: recombinant GPX1, GR-coupled NADPH fluorescence, 15 min; series mostly up to 48.8 µM; also: nearly all actives have a fitted effect of over 65% in size
Glutathione peroxidase 1 (Homo sapiens), sequence (P07203 whole entry, looked up): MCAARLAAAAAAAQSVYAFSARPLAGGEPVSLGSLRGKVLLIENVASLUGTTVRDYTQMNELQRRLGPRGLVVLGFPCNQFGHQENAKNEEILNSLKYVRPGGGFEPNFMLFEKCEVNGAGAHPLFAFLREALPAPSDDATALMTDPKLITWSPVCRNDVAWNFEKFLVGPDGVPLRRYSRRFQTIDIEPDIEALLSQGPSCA
Summary of the method: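 GPX1 10 nM, GR 100 nM, GSH 1 mM, NADPH 0.5 mM, CHP 0.5 mM (final). 30-min cpd preincubation, RT. Ex340/Em450 read t=0, t=15 min.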

[3] = target: Guanine nucleotide-binding protein G(i) subunit alpha-1 (Homo sapiens) (UniProt P63096); assay: qHTS Assay for Inhibitors of RGS12 GoLoco Motif Activity (Green Fluorophore) (AID 879); settings: Galphai1/FITC-RGS12 GoLoco peptide, fluorescence polarization; series mostly up to 57.1 µM;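 also: negative values mean loss of peptide binding seen as reduced polarization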
Guanine nucleotide-binding protein G(i) subunit alpha-1 (Homo sapiens), sequence (P63096 whole entry, looked up): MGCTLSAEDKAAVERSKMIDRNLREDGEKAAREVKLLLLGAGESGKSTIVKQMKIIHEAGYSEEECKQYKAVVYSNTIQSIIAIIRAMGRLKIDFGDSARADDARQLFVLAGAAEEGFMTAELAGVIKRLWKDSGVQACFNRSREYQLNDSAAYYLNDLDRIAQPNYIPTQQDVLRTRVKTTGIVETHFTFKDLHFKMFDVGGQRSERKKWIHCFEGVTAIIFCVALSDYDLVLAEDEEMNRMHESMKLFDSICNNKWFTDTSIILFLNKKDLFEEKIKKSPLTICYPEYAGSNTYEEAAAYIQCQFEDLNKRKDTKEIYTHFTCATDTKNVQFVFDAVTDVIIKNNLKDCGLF
Summary of the method: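 A drop in FITC polarization marked displacement of the FITC-tagged RGS12 GoLoco peptide (10 nM) from Gαi1 (50 nM). Compounds were incubated 10 min at room temperature in Tris pH 7.5 buffer containing 150 mM NaCl, 0.1 mM GDP and 0.05% NP40; unlabeled peptide titration served as control.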

[4] = target: Bile acid receptor (Homo sapiens) (UniProt Q96RI1); assay: qHTS assay for small molecule agonists of farnesoid X receptor signaling (AID 588527; calls by dose curve); settings: HEK293T FXR-UAS-bla, beta-lactamase ratio, 16 h; activation: stronger effect = higher value
Bile acid receptor (Homo sapiens), sequence (Q96RI1 whole entry, looked up): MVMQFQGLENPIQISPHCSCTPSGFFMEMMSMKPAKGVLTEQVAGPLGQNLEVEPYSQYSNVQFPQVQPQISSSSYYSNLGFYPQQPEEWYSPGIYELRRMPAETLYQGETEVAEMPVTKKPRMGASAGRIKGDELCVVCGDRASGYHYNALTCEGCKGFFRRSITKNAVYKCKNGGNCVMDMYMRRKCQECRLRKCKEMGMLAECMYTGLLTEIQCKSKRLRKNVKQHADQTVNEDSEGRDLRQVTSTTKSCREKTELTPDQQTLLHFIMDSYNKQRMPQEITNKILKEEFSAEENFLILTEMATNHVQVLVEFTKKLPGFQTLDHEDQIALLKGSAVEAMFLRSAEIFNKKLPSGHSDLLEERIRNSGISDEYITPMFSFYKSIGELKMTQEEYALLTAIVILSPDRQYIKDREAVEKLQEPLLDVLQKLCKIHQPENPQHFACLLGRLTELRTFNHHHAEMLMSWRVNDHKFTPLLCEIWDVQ
Summary of the method: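 FXR-UAS-bla HEK293T, 10% dialyzed FBS; cpds up to 92 uM titration, 16 h 37 C; CCF4 dye 2 h RT; fluorescence. Normalized to chenodeoxycholic acid 100 uM (100%) and DMSO (0%); Hill fit gives EC50, efficacy.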

[5] = target: Glucocorticoid receptor (Homo sapiens) (UniProt P04150); assay: qHTS assay for small molecule antagonists of glucocorticoid receptor signaling (AID 588533; active = well fitted inhibition curve with a large enough effect in the signal ratio, with a control signal flat, not every such curve was filed as active; the % refers to the signal ratio;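 also: cells stimulated with 2 nM dexamethasone as agonist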); settings: HeLa MMTV-bla, GRE beta-lactamase ratio, antagonist mode, 18 h; series mostly up to 76.8 µM
Glucocorticoid receptor (Homo sapiens), sequence (P04150 whole entry, looked up): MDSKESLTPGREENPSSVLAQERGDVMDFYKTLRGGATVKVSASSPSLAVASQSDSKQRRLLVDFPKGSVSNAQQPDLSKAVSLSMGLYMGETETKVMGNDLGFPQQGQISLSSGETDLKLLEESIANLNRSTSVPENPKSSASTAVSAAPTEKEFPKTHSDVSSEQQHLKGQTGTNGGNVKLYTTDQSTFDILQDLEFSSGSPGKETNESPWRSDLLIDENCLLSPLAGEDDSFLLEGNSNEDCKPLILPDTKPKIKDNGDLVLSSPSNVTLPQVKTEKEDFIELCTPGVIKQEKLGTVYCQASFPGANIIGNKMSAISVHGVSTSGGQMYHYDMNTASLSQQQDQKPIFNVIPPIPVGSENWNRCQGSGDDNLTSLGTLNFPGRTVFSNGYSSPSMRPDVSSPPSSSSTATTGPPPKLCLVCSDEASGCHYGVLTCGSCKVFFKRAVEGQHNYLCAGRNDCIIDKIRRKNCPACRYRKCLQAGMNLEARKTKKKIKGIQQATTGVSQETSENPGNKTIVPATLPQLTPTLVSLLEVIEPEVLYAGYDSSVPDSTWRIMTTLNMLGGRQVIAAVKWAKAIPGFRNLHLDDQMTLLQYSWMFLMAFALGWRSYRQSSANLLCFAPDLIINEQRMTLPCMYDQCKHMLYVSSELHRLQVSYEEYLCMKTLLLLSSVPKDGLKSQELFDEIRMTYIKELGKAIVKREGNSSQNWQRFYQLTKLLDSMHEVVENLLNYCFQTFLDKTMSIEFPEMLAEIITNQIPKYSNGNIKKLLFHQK
Summary of the method: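 Antagonist-mode qHTS: compound titrations added to GRE-bla HeLa cells, then dexamethasone 2 nM final; 18 h, 37 C. CCF4 FRET fluorescence normalized to dexamethasone and DMSO; IC50 from Hill fit.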

[6] = target: Luciferin 4-monooxygenase (Photinus pyralis) (UniProt P08659); assay: Biochemical firefly luciferase enzyme assay for NPC (AID 624030);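 also: purified P. pyralis luciferase at 10 nM with luciferin and ATP substrate; nearly all actives have a fitted effect of over 70% in size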; settings: purified P. pyralis luciferase, luminescence, 5 min; series mostly up to 58.6 µM
Luciferin 4-monooxygenase (Photinus pyralis), sequence (P08659 whole entry, looked up): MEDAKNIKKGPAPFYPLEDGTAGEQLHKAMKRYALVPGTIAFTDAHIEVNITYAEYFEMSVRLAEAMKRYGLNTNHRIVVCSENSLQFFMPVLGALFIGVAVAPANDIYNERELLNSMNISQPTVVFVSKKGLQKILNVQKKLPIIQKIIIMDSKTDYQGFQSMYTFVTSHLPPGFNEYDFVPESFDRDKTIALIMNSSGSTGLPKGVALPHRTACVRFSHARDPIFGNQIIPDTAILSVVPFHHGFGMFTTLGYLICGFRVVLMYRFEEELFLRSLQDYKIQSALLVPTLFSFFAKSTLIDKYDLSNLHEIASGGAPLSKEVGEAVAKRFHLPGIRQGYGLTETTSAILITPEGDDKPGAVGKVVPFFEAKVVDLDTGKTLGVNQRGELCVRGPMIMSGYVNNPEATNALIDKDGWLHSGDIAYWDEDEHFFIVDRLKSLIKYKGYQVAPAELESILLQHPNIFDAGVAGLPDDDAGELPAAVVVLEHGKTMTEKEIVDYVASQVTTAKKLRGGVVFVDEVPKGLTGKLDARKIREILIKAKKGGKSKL
Summary of the method: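 Counter-screen for direct inhibition of the luciferase enzyme by approved-drug library compounds, run at 10 nM enzyme in 50 mM Tris acetate (final). Luminescence was read within 5 min of enzyme-buffer addition and normalized to PTC124 versus DMSO (0%).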

[7] = S16 Schwann cell viability assay (CellTiter-Glo assay) (AID 624031); settings: S16 rat Schwann cells viability, 24 h; series mostly up to 57.5 µM;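 also: cellular ATP luminescence as a viability measure; nearly all actives have a fitted effect of over 70% in size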
Summary of the method: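 This viability control uses native rat S16 Schwann cells grown in DMEM plus 10% FBS. After a 24 h compound treatment at 37 °C, CellTiter-Glo luminescence reports ATP content, scaled against DMSO-treated and cell-free wells.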

[8] = system: 3D7; assay: qHTS profiling for inhibitors of Plasmodium falciparum proliferation (AID 504749); also: nearly all actives have a fitted effect of over 60% in size; also: potency is read from the fitted curve at half-maximal effect; settings: P. falciparum in erythrocytes, SYBR Green DNA, 72 h; series mostly up to 28.7 µM
Summary of the method: (§1)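 Fluorescence of SYBR Green-bound parasite DNA, read at 485/535 nm, served as the growth measure. Infected erythrocytes were cultured with compound 72 h; artemisinin (0.29 uM) and DMSO wells defined the normalization range.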

[9] = system: CP266; assay: as above; settings: P. falciparum in erythrocytes, SYBR Green DNA, 72 h; series mostly up to 28.7 µM
Summary of the method: as §1

[10] = system: FAB9; assay: as above; settings: P. falciparum in erythrocytes, SYBR Green DNA, 72 h; series mostly up to 28.7 µM
Summary of the method: as §1

[11] = system: PC15; assay: as above; settings: P. falciparum in erythrocytes, SYBR Green DNA, 72 h; series mostly up to 28.7 µM
Summary of the method: as §1

[12] = system: PC49; assay: as above; settings: P. falciparum in erythrocytes, SYBR Green DNA, 72 h; series mostly up to 28.7 µM
Summary of the method: as §1

[13] = system: CP194; assay: as above; settings: P. falciparum in erythrocytes, SYBR Green DNA, 72 h; series mostly up to 28.7 µM
Summary of the method: as §1

[14] = system: DIV14; assay: as above; settings: P. falciparum in erythrocytes, SYBR Green DNA, 72 h; series mostly up to 28.7 µM
Summary of the method: as §1

[15] = system: DIV17; assay: as above; settings: P. falciparum in erythrocytes, SYBR Green DNA, 72 h; series mostly up to 28.7 µM
Summary of the method: as §1

[16] = system: GB4; assay: as above; settings: P. falciparum in erythrocytes, SYBR Green DNA, 72 h; series mostly up to 28.7 µM
Summary of the method: as §1

[17] = system: ICS; assay: as above; settings: P. falciparum in erythrocytes, SYBR Green DNA, 72 h; series mostly up to 28.7 µM
Summary of the method: as §1

[18] = system: PC26; assay: as above; settings: P. falciparum in erythrocytes, SYBR Green DNA, 72 h; series mostly up to 28.7 µM
Summary of the method: as §1

[19] = system: W2; assay: as above; settings: P. falciparum in erythrocytes, SYBR Green DNA, 72 h; series mostly up to 28.7 µM
Summary of the method: as §1

[20] = Primary qHTS to identify inhibitors of SARS-CoV-2 cell entry (AID 1645846; calls by dose curve; also: nearly all actives have a fitted effect of over 45% in size); settings: SARS-CoV-2 pseudovirus cell entry assay, luminescence; activity change, negative = inhibition: at 57.1 µM (top of the series) unless noted; series mostly up to 57.1 µM
Summary of the method: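 Inhibition of spike-mediated entry was scored in human ACE2-transfected Expi293F cells. Particles were MLV-pseudotyped with Wuhan-Hu-1 S carrying a 19-aa C-terminal deletion; signal was luciferase after two days, scaled between spike PP and fusion-protein-free PP.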

C=CCN1CC[C@@]23c4c5ccc(O)c4O[C@H]2/C(=N\N=C2/CC[C@@]4(O)[C@H]6Cc7ccc(O)c8c7[C@@]4(CCN6CC=C)[C@@H]2O8)CC[C@]3(O)[C@@H]1C5
Potency [1]: 12600 nM (active)

CN(C(=O)Cc1ccccc1)[C@H](CN1CCCC1)c1ccccc1
Potency [2]: inactive

NC[C@H](CP(=O)(O)O)c1ccc(Cl)cc1
outcome [3]: inactive

Cc1ccc2cc3c(ccc4ccccc43)c3c2c1CC3
activation [4]: 2.18% (inactive) | Potency [5]: inactive

CCN1C[C@]2(COC)[C@H](O)C[C@H](OC)[C@]34C1C([C@H](OC)[C@H]23)[C@]1(OC(C)=O)C2[C@@H](OC(=O)c3ccccc3)C(O)(C[C@H]24)[C@@H](OC)[C@@H]1O
Potency [6]: inactive | Potency [7]: inactive | Potency [8]: inactive | Potency [9]: inactive | Potency [10]: inactive | Potency [11]: inactive | Potency [12]: inactive

O=C(O)c1ccccc1-c1c2cc(Br)c(=O)cc-2oc2[c]([Hg])c(O)c(Br)cc12
Potency [7]: inactive | Potency [13]: inactive | Potency [14]: inactive | Potency [15]: inactive | Potency [10]: inactive | Potency [16]: inactive | Potency [17]: inactive | Potency [18]: inactive | Potency [19]: inactive

CC(C)[C@@]1(NC(=O)[C@H]2CC3c4cccc5[nH]cc(c45)C[C@H]3N(C)C2)O[C@@]2(O)C3CCCN3C(=O)[C@@H](Cc3ccccc3)N2C1=O (stereo not given in full)
Potency [6]: inactive | Potency [8]: 2240 nM (active) | Potency [13]: 6750 nM (active) | Potency [9]: 6010 nM (active) | Potency [14]: 953 nM (active) | Potency [15]: 849 nM (active) | Potency [16]: 3010 nM (active) | Potency [17]: 447 nM (active) | Potency [11]: 1780 nM (active) | Potency [18]: 1510 nM (active) | Potency [12]: 3160 nM (active) | Potency [19]: 953 nM (active)

Cc1onc(-c2ccccc2)c1C(=O)N[C@@H]1C(=O)N2[C@@H]1SC(C)(C)[C@@H]2C(=O)O
activity change, negative = inhibition [20]: -25.7%

CCC(CC)CC1(C(=O)Nc2ccccc2SC(=O)C(C)C)CCCCC1
activity change, negative = inhibition [20]: -15.2%
